# Compound activity (PubChem BioAssay)
# Rows were chosen to be rich in hits. Some 13% of all compounds tested hit in one or more screens of this group.
# FMDV inh: foot and mouth disease virus antiviral activity; FMDV antiviral cell-based qHTS; Potency, µM (highest dose often 57.9 µM), for the others: top-dose activity change, negative = inhibition, hits mostly inhibitors; hit rate 1.2% among 410,000; AID 1159524; calls by dose curve; tested in HEK293T cells; note: read-out not given here; potency is the fitted concentration of half-maximal effect; % is set by controls: 0 for no effect and ±100 for the full control effect; nearly all actives have a fitted effect of over 45% in size
# Cycloheximide cs: counter-screen hit for Shiga toxin inhibitors, cycloheximide; hit rate 12% among 300,000; cell reporter, cycloheximide protein synthesis inhibition counterscreen; AID 2314; max response, %; in the data active = max response mostly above about 13%, no sharp cut-off; inactive = mostly below about 14%; note: read at 38.3 µM for the half of the compounds with a filed dose; 0% is about no effect
# HCV inhibitor: HCV inhibition; Huh7.5.1 HCVcc-Cre infection, luciferase reporter, 44 h; hit rate 3.4% among 340,000; Potency, µM (titrated, usually from 41.8 µM), for inactives: top-dose activity change, negative = inhibition, most hits filed as inhibitors; active = well fitted inhibition curve with a large enough effect; inconclusive = small, poorly fitted or top-dose-only effect, or another doubt; inactive = no such curve, though single readings can be large or run the other way; note: potency is the fitted concentration of half-maximal effect; % is set by controls: 0 for no effect and ±100 for the full control effect
#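 Reporter virus HCVcc-Cre (~0.5 moi) infects cells exposed to compound; seeding density 1,000 cells/well with 4 h settling beforehand. Luminescence, 15 sec read, taken 44 h post-infection following a 15 min RT substrate incubation.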
# Shiga toxin inh: Shiga toxin inhibition. inhibition, % at 38.7 µM. Vero cells, Shiga toxin protein synthesis inhibition reporter. AID 2315. hit rate 9.2% among 290,000; in the data active = inhibition mostly above about 28%, no sharp cut-off; inactive = mostly below about 43%; note: 0% is about no effect
# LASV entry inh: inhibitors of Lassa virus binding or cell entry. Lassa virus pseudotype entry inhibition, cell reporter. hit rate 1.2% among 300,000. Potency, µM (titrated, usually from 37.9 µM), for the others: at the top dose activity change, negative = inhibition, usual class: inhibitors; calls by dose curve; tested in HEK293 cells; note: potency is the fitted concentration of half-maximal effect; % is set by controls: 0 for no effect and ±100 for the full control effect; nearly all actives have a fitted effect of over 50% in size
# Marburg entry inh: inhibitors of Marburg virus binding or cell entry. Marburg virus pseudotyped entry inhibition, cell reporter. Potency, µM (titrated, usually from 37.8 µM), inactives show top-dose activity change, negative = inhibition, hits mostly inhibitors. hit rate 1.8% among 300,000; calls by dose curve; tested in HEK293 cells; note: potency is the fitted concentration of half-maximal effect; % is set by controls: 0 for no effect and ±100 for the full control effect
# Active calls of the source: *; ? = inconclusive; nt = no result shown; ! = a repeat was not active; [ ] = remark or other dose.
SMILES,FMDV inh,Cycloheximide cs,HCV inhibitor,Shiga toxin inh,LASV entry inh,Marburg entry inh
CN(Cc1ccccc1)C(=O)c1nc[nH]c1C(=O)N1CCN(c2ccccc2)CC1,-6%,nt,24%,nt,nt,nt
COC(=O)C(NC(=O)CCc1c(C)nc2ncnn2c1C)C(C)C (centres undefined),12%,1,18%,-8,8%,-2%
COC(=O)c1cc(C(=O)OC)cc(N2C(=O)CC(NNC(=O)c3ccc(C)cc3)C2=O)c1 (centres undefined),7%,11,39%,18,0.79µM*,?
CN(c1cccnc1)c1ncnc2[nH]ncc12,-3%,-1,15%,2,18%,10%[46.1 µM]
Cc1ccc(C)c(N2CCN(C(=O)C34CC5CC(C3)CC(n3nnc(C)n3)(C5)C4)CC2)c1,?,1,18µM*,12,?,?
Cc1cccc(-c2nc3nc(C)cc(N4CCN(c5ccccc5)CC4)n3n2)c1,-12%,nt,nt,nt,?,10%[46.1 µM]
CCOc1ccccc1OCC(=O)Nc1cccc(S(=O)(=O)NC2=NCCCCC2)c1,-8%,nt,?,nt,nt,nt
C=CCN1C(=O)/C(=C2/Sc3ccc(OC)cc3N2CC)SC1=S,-22%,-2,-1%,nt,nt,nt
CCOc1cc(/C=C/C(=O)c2ccc3c(c2)OCCO3)ccc1OCC(=O)N(C)C,14µM*,-5,?,-9,nt,?
CCNC(=O)c1ccccc1NC(=O)c1cccc(S(=O)(=O)N2CCOCC2)c1,-8%,-1,-2%,-10,0%,?
COc1ccc(CC(=O)OC(C)C(=O)Nc2ccc(Cl)cn2)cc1 (centres undefined),-9%,nt,-5%,nt,0%,11%
O=C(Nc1ccccc1N1CCOCC1)C1CCN(S(=O)(=O)c2ccc(Cl)cc2)CC1,-22%,-2,2%,2,nt,nt
CC(/C=N\NC(=O)Cn1cncn1)=C/c1ccc(C(C)C)cc1,13%,24*,0%,81*,-23%,?
O=C(Oc1c(CN2CCOCC2)cc(Cl)c2cccnc12)c1ccccc1F,-16%,13,?,72,?,?
COCC(=O)N/N=C\c1ccccc1OC/C=C/c1ccccc1,44%,-1,-14%,-7,nt,nt
O=C(c1cccc(Cl)c1)N1CCCC(c2ccc(Cl)cc2)=N1,nt,10,7.9µM*,-1,?,-21%
O=C1Nc2ccccc2N=C(c2ccccc2)c2ccccc21,21%,20*,12%,17,?,?
CCc1cc2c(=O)c(-c3cscn3)coc2cc1O,21%,31*,-20%,67*,?,?
NC(=S)NN=Cc1ccc(-c2ccc(S(=O)(=O)Nc3ncccn3)cc2)o1,-14%,nt,-11%,nt,4%,-2%
CS(=O)(=O)Nc1ccc(-c2cn3cccnc3n2)cc1,27%,21*,24%,43*,nt,nt
CCOC(=O)c1sc2c(c1C)c(=O)n(CCO)c(=O)n2Cc1ccccc1,-7%,-2,?,-5,nt,nt
C=CCn1c(SCc2csc(C)n2)nc2sc3c(c2c1=O)CCCC3,?,1,?,-10,5µM*,?
CCc1ccccc1NC(=O)Nc1ccc2c(c1)OCO2,21%,35*,?,27,5%,22%
CN1CCCN(Cc2nc(-c3ccc(Cl)cc3)no2)CC1,-25%,29*,?,35,24%[46.1 µM],-5%[46.1 µM]
CCOc1ccc(N2CC(c3nc4ccccc4n3Cc3cccc(C)c3)CC2=O)cc1 (centres undefined),-20%,nt,nt,nt,-26%[46.1 µM],?
SMILES,FMDV inh,Cycloheximide cs,HCV inhibitor,Shiga toxin inh,LASV entry inh,Marburg entry inh
Cc1cc(O)c(C(=O)Nc2cccc(Cl)c2)c(=O)n1C,22%,33,8%,47*,nt,nt
O=C(NC12CC3CC(CC(C3)C1)C2)c1ccc(COc2ccc(Cl)cc2[N+](=O)[O-])o1,?,-1,8.9µM*,2,?,?
Cc1nn(-c2ccccc2)c(C)c1CCC(=O)O,56%,42*,16%,90*,?,?
CO[C@@H]1CN(C)C(=O)c2ccc(NC(=O)C3CCC3)cc2OC[C@H](C)N(CC2CCCCC2)C[C@H]1C,-9%,nt,nt,nt,nt,nt
Cc1ccc(-n2nc3c(c2NC(=O)CC(C)C)CS(=O)C3)cc1 (centres undefined),-12%,-5,4%,-1,nt,nt
CC(=O)Nc1ccccc1C(=O)OCc1ccccc1F,-26%,29*,?,61,-12%[46.1 µM],12%[46.1 µM]
CCN(CC)c1ccc(C(=O)N/N=C/c2ccc(OC)cc2OC)cc1,1%,12,-4%,10,nt,-18%[46.1 µM]
Nc1ccc2oc(-c3ccc4nc[nH]c4c3)nc2c1,-19%,16*,?,27,16µM*,?
CC(C)Oc1cccc(C(=O)Nc2ccc(N3CCN(C)CC3)cc2)c1,56%,26*,-15%,nt,nt,nt
CCC[C@H]1CN(c2ccccc2)C(=O)[C@@H]1CC(=O)Nc1ccc(OC)cc1,-23%,nt,nt,nt,nt,nt
OC(Cc1ccnc2ccccc12)C(Cl)(Cl)Cl (centres undefined),?,nt,11µM*,nt,?,?
O=C(COC(=O)c1cccnc1Cl)Nc1ccc2c(c1)OCCO2,29%,49*,-5%,115*,21%[46.1 µM],7%[46.1 µM]
Cc1nc2ccccc2nc(C)c1=NOCc1ccc(C#N)cc1,?,29*,-10%,66*,-2%,?
COc1ccc(-c2nnc(-c3cccnc3)o2)cc1,26%,28*,2%,62*,-19%,-3%
CCN(CC)c1ccc(NC(=O)c2ccco2)c(C)c1,11%,15*,-13%,28,?,14%
COc1cc2c(cc1OC)CN(C(=O)CCc1c[nH]c3ccccc13)[C@H](C(=O)O)C2,-12%,-4,7%,3,nt,nt
COc1ccc(-n2c(SCC(=O)Nc3nccs3)nc3c(c2=O)SCC3)cc1,-9%,-1,-18%,9,nt,nt
Cc1cc(-c2nnc(-c3cccc(Cl)c3)o2)no1,53%,37*,-1%,93*,1%,?
Cc1ccc2nc(NC(=O)COc3ccc(F)cc3)sc2c1,2%,nt,nt,nt,?,nt
Cc1cccc(-n2c(C)cc(C(=O)NC3CCCCC3)c2C)c1,-8%,94*,-17%,85*,?,?
CC1CCN(C(=O)c2cc(-c3ccc(Br)cc3)on2)CC1,72%,nt,nt,nt,26%[46.1 µM],?
O=C(O)CC1(C(=O)O)CC2C=CC1C2 (centres undefined),-3%,nt,nt,nt,nt,nt
Cc1cc(NC(=O)COC(=O)c2ccc(S(=O)(=O)C(F)F)cc2)n(-c2ccccc2)n1,-15%,nt,35%,nt,10%,9%
Cc1cnc(SCc2ccccn2)nc1C1CCCN(C(=O)c2noc3c2CCCC3)C1 (centres undefined),20µM*,nt,nt,nt,nt,nt
COC(=O)[C@H](Cc1ccccc1)NC(=O)N(C)Cc1ccccc1,15%,18*,16%,27,1%,1%[46.1 µM]
